Measured values as given in PubChem BioAssay (NCI).
Compounds without any hit were thinned out: in the full panel of roughly 83,000, 20% have a hit.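 Testing used 96-well plates and a 48-hour single-concentration exposure. Example: -40 means 40% of the starting cells died.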 Activity calls are given as the source filed them. Rule for the calls: active = growth percent below 10; inactive = the rest.

Legend:
Assay in all cases: NCI-60 one-dose screen, 48 h (100 = growth as untreated, 0 = no growth, -100 = all killed)
Details in all cases: 10 µM unless noted
HCT-15 colon = tested on: HCT-15 colon
HT29 colon = tested on: HT29 colon
SNB-75 CNS = tested on: SNB-75 CNS
SNB-19 CNS = tested on: SNB-19 CNS
PC-3 prostate = tested on: PC-3 prostate
SK-MEL-5 melanoma = tested on: SK-MEL-5 melanoma
UACC-62 melanoma = tested on: UACC-62 melanoma
LOX IMVI melanoma = tested on: LOX IMVI melanoma
SK-MEL-28 melanoma = tested on: SK-MEL-28 melanoma

Measured: growth

Cc1sc2nc3[nH]/c(=C\c4ccc(Cl)cc4)c(=O)n3c(=O)c2c1C
inactive: HCT-15 colon 96.5% | HT29 colon 96.1% | SNB-75 CNS 89.6% | SNB-19 CNS 101% | PC-3 prostate 97.3% | SK-MEL-5 melanoma 99.4% | UACC-62 melanoma 99.2% | LOX IMVI melanoma 103% | SK-MEL-28 melanoma 99.8%

O=C1Nc2ccc(Br)cc2C12CC(c1ccccc1)=NN2 (stereo not given)
inactive: HCT-15 colon 32.7% | HT29 colon 12.1% | SNB-75 CNS 28.1% | SNB-19 CNS 69.1% | PC-3 prostate 29.4% | SK-MEL-5 melanoma 23.9% | UACC-62 melanoma 48.2% | LOX IMVI melanoma 51.9% | SK-MEL-28 melanoma 56.2%

C#Cc1nc(Nc2cc(C)[nH]n2)c2ccccc2n1
inactive: SNB-19 CNS 13.3%
active: HCT-15 colon -25.6% | HT29 colon -30.1% | SNB-75 CNS -88.9% | PC-3 prostate -42.1% | SK-MEL-5 melanoma -84.9% | UACC-62 melanoma -81.5% | LOX IMVI melanoma -74.8% | SK-MEL-28 melanoma -58.5%

Cc1cc(Nc2nc(N3CCOCC3)nc3ccccc23)n[nH]1
inactive: HCT-15 colon 38.7% | HT29 colon 68.4% | SNB-19 CNS 93.2% | PC-3 prostate 59.9% | SK-MEL-5 melanoma 79.9% | UACC-62 melanoma 45.7% | LOX IMVI melanoma 63.3% | SK-MEL-28 melanoma 72.2%
active: SNB-75 CNS -15.3%

COc1ccc(/C=C2\N=C3SC=C(N)N3C2=O)cc1
inactive: HCT-15 colon 20.7% | SNB-75 CNS 25.2% | SNB-19 CNS 53.8% | PC-3 prostate 20.6% | UACC-62 melanoma 23% | SK-MEL-28 melanoma 43.7%
active: HT29 colon 9.12% | SK-MEL-5 melanoma 4.65% | LOX IMVI melanoma -47.5%

CCOC(=O)CC(C)=N
inactive: HCT-15 colon 105% | HT29 colon 103% | SNB-75 CNS 84% | SNB-19 CNS 99.7% | PC-3 prostate 104% | SK-MEL-5 melanoma 100% | UACC-62 melanoma 102% | LOX IMVI melanoma 118% | SK-MEL-28 melanoma 101%

CCCCCC(=O)N(CCCC)CCCC
inactive: HCT-15 colon 96.8% | HT29 colon 111% | SNB-75 CNS 86.5% | SNB-19 CNS 92.9% | PC-3 prostate 99.8% | SK-MEL-5 melanoma 98.6% | UACC-62 melanoma 94.2% | LOX IMVI melanoma 110% | SK-MEL-28 melanoma 104%

NC1=CSC2=N/C(=C\c3ccc(Cl)cc3)C(=O)N12
inactive: HCT-15 colon 66.7% | HT29 colon 62.6% | SNB-75 CNS 87.4% | SNB-19 CNS 87% | PC-3 prostate 80.6% | SK-MEL-5 melanoma 72.6% | UACC-62 melanoma 90.3% | LOX IMVI melanoma 50.6% | SK-MEL-28 melanoma 96.3%

O=C(Nc1ccc(F)cc1)Nc1ccc(CCO)cc1
inactive: HCT-15 colon 102% | HT29 colon 103% | SNB-75 CNS 72.6% | SNB-19 CNS 107% | PC-3 prostate 108% | SK-MEL-5 melanoma 104% | UACC-62 melanoma 107% | LOX IMVI melanoma 111% | SK-MEL-28 melanoma 106%

CNC(=S)N/N=C/CSC/C=N/NC(=S)NC
inactive: HCT-15 colon 87.8% | HT29 colon 24.4% | SNB-75 CNS 88.1% | SNB-19 CNS 101% | PC-3 prostate 57% | SK-MEL-5 melanoma 81.1% | UACC-62 melanoma 89.2% | LOX IMVI melanoma 84.6% | SK-MEL-28 melanoma 99.3%

Cc1csc2ccc(Cl)cc12
inactive: HCT-15 colon 95.6% | HT29 colon 102% | SNB-75 CNS 69.7% | SNB-19 CNS 99.2% | PC-3 prostate 96.8% | SK-MEL-5 melanoma 107% | UACC-62 melanoma 96.2% | LOX IMVI melanoma 103% | SK-MEL-28 melanoma 104%

O=C1C=CC(=O)c2c1nc1n2CCCC1
inactive: HCT-15 colon 103% | HT29 colon 35.5% | SNB-75 CNS 131% | SNB-19 CNS 63.9% | PC-3 prostate 89.7% | SK-MEL-5 melanoma 22% | UACC-62 melanoma 71.4% | LOX IMVI melanoma 48.8% | SK-MEL-28 melanoma 68.3%

COc1ccc(/C=C2\N=C3Sc4cc(Cl)ccc4C(=O)N3C2=O)cc1
inactive: HCT-15 colon 102% | HT29 colon 104% | SNB-75 CNS 76.8% | SNB-19 CNS 101% | PC-3 prostate 85.5% | SK-MEL-5 melanoma 99.8% | UACC-62 melanoma 98% | LOX IMVI melanoma 98.8% | SK-MEL-28 melanoma 103%

Cc1ccc2c(NCCCN(C)C)c3c(C)nn(C)c3nc2c1
inactive: HCT-15 colon 29% | HT29 colon 18% | SNB-75 CNS 25.5% | SNB-19 CNS 63% | PC-3 prostate 29.2% | SK-MEL-5 melanoma 51.3% | UACC-62 melanoma 58.8% | LOX IMVI melanoma 15.5% | SK-MEL-28 melanoma 57.1%

O=C(/C=C/c1ccc(B(O)O)cc1)/C=C/c1ccc(B(O)O)cc1
inactive: SNB-75 CNS 72.4% | SNB-19 CNS 69% | PC-3 prostate 57.1% | SK-MEL-5 melanoma 85.5% | UACC-62 melanoma 13% | SK-MEL-28 melanoma 86.7%
active: HCT-15 colon 8.01% | HT29 colon -8.22% | LOX IMVI melanoma -36.5%

O=C(Cn1cc(CN2C(=O)c3ccccc3S2(=O)=O)nn1)Nc1ccc([N+](=O)[O-])cc1Cl
inactive: HCT-15 colon 102% | HT29 colon 108% | SNB-75 CNS 97.4% | SNB-19 CNS 98.2% | PC-3 prostate 95.4% | SK-MEL-5 melanoma 99.7% | UACC-62 melanoma 81.8% | LOX IMVI melanoma 92.1% | SK-MEL-28 melanoma 97%

C#Cc1nc2ccccc2c(=O)[nH]1
active: HCT-15 colon -47% | HT29 colon -55.2% | SNB-75 CNS -56.1% | PC-3 prostate -38.2% | SK-MEL-5 melanoma -34.6% | UACC-62 melanoma -77.2% | LOX IMVI melanoma -69.4% | SK-MEL-28 melanoma -64.8%
inactive: SNB-19 CNS 69.2%

Cc1cc(Nc2nc(N3CCN(C)CC3)nc3ccccc23)n[nH]1
active: SNB-75 CNS -15.8%
inactive: HCT-15 colon 56.5% | HT29 colon 61.5% | SNB-19 CNS 90.8% | PC-3 prostate 71.6% | SK-MEL-5 melanoma 89.9% | UACC-62 melanoma 67.9% | LOX IMVI melanoma 73% | SK-MEL-28 melanoma 68.8%

COc1ccc(-c2nn(-c3ccccc3)cc2/C=C2\SC(=O)NC2=O)cc1
inactive: HCT-15 colon 89.4% | HT29 colon 114% | SNB-75 CNS 66.3% | SNB-19 CNS 89.2% | PC-3 prostate 99.6% | SK-MEL-5 melanoma 83.1% | UACC-62 melanoma 89.2% | LOX IMVI melanoma 59% | SK-MEL-28 melanoma 112%

CCCCCCCCOC(=O)CC[C@@H](C)[C@H]1CC[C@H]2[C@@H]3[C@H](OC(=O)CCN)C[C@@H]4C[C@H](OC(=O)CCN)CC[C@]4(C)[C@H]3C[C@H](OC(=O)CCN)[C@]12C
inactive: HCT-15 colon 102% | HT29 colon 39.6% | SNB-75 CNS 63.9% | SNB-19 CNS 116% | PC-3 prostate 87.3% | SK-MEL-5 melanoma 97% | UACC-62 melanoma 104% | LOX IMVI melanoma 63.2% | SK-MEL-28 melanoma 58.4%

C[C@@H]1CC[C@@H]2[C@@H]1[C@H](OC(=O)/C=C/c1ccccc1)[C@]1(c3ccccc3)C[C@@H](OC(=O)CO)[C@@]2(C)O1
inactive: HCT-15 colon 97.7% | HT29 colon 92.2% | SNB-75 CNS 90.2% | SNB-19 CNS 96% | PC-3 prostate 80.5% | SK-MEL-5 melanoma 94.8% | UACC-62 melanoma 75.4% | LOX IMVI melanoma 97.8% | SK-MEL-28 melanoma 101%

O=C(/C=C/c1ccc(Cl)cc1)c1ccc(O)c(CN2CCN(c3cc4c(cc3F)c(=O)c(C(=O)O)cn4C3CC3)CC2)c1
active: SNB-75 CNS 4.51%
inactive: HCT-15 colon 45.4% | HT29 colon 33.8% | SNB-19 CNS 33.2% | PC-3 prostate 47.3% | SK-MEL-5 melanoma 29.8% | UACC-62 melanoma 38.2% | LOX IMVI melanoma 38.6% | SK-MEL-28 melanoma 62.1%

COc1cccc(-n2cc(-c3nc(Nc4cc(C)[nH]n4)c4ccccc4n3)nn2)c1
active: SNB-75 CNS -10.2% | SK-MEL-5 melanoma -42%
inactive: HCT-15 colon 29.7% | HT29 colon 65.5% | SNB-19 CNS 73.1% | PC-3 prostate 55.3% | UACC-62 melanoma 50.8% | LOX IMVI melanoma 66.5% | SK-MEL-28 melanoma 64%

CC(=O)Oc1cc2cnc3c4cc(OC(C)=O)c(OC(C)=O)cc4ccc3c2cc1OC(C)=O
inactive: HCT-15 colon 25.1% | HT29 colon 17.4% | SNB-19 CNS 33.9% | PC-3 prostate 21.6% | SK-MEL-5 melanoma 13.1% | LOX IMVI melanoma 10.6% | SK-MEL-28 melanoma 42.7%
active: SNB-75 CNS -5.27% | UACC-62 melanoma -22%

COc1ccc(-c2cc(C(=O)N=Nc3c(O)[nH]c4ccccc34)no2)cc1
inactive: HCT-15 colon 104% | HT29 colon 99.5% | SNB-75 CNS 66.5% | SNB-19 CNS 91.5% | PC-3 prostate 97.5% | SK-MEL-5 melanoma 98.9% | UACC-62 melanoma 100% | LOX IMVI melanoma 99.7% | SK-MEL-28 melanoma 109%

CC(=O)/C(=C/c1cccc(Cl)c1)C(=O)c1ccccc1
active: LOX IMVI melanoma 6.93%
inactive: HCT-15 colon 70% | HT29 colon 67.7% | SNB-75 CNS 84.7% | SNB-19 CNS 94.3% | PC-3 prostate 63.1% | SK-MEL-5 melanoma 89.9% | UACC-62 melanoma 83.3% | SK-MEL-28 melanoma 90.9%

CC1=N/C(=C\c2cccc(Br)c2)C(=O)O1
inactive: HCT-15 colon 104% | HT29 colon 108% | SNB-75 CNS 97.7% | SNB-19 CNS 105% | PC-3 prostate 101% | SK-MEL-5 melanoma 100% | UACC-62 melanoma 104% | LOX IMVI melanoma 100% | SK-MEL-28 melanoma 114%

O=C1C(Cl)=C(Cl)C(=O)c2c1nc1n2CCCC1
inactive: HCT-15 colon 103% | HT29 colon 99.7% | SNB-75 CNS 126% | SNB-19 CNS 96.4% | PC-3 prostate 88.5% | SK-MEL-5 melanoma 98.8% | UACC-62 melanoma 93.7% | LOX IMVI melanoma 85.8% | SK-MEL-28 melanoma 113%

CCCNc1nc(SC)nc(-c2cccc(N)c2)c1C#N
inactive: HCT-15 colon 102% | HT29 colon 116% | SNB-75 CNS 54.5% | SNB-19 CNS 91.6% | PC-3 prostate 93.6% | SK-MEL-5 melanoma 97.2% | UACC-62 melanoma 89.4% | LOX IMVI melanoma 94.1% | SK-MEL-28 melanoma 121%

O=C1C(=O)N(CCCCn2cc(CO)nn2)c2ccccc21
inactive: HCT-15 colon 102% | HT29 colon 103% | SNB-75 CNS 72.3% | SNB-19 CNS 99.5% | PC-3 prostate 98.3% | SK-MEL-5 melanoma 101% | UACC-62 melanoma 99.3% | LOX IMVI melanoma 92.1% | SK-MEL-28 melanoma 109%
